Measurements taken from PubChem BioAssay (NCATS).
Results filed as inconclusive are left out. Entries that show only a call come without a potency. Calls of active or inactive are those of the source. Calls follow the shape of the dose curve; as a rule, active = well fitted cell-killing curve with a large enough effect; inconclusive = small, poorly fitted or top-dose-only effect, or effect the other way; inactive = flat fitted curve, though single readings scatter.

Assays:
Test in all cases: Primary qHTS to identify gynecologic anti-cancer compounds using libraries of approved drugs and bioactive compounds (AID 1345084); also: nearly all actives have a fitted effect of over 55% in size
Conditions in all cases: Gynecologic cancer cell panel viability, ATPlite luminescence, 48 h; series mostly up to 57.5 µM
SKOV3 = tested on: SKOV3
Summary of the method: (§1)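 Cells, 1,000 per well, plated 16 h, then exposed 48 h at 37 C to compounds. Viability by ATPlite luminescence after 15 min at room temperature.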

Tov112D = tested on: Tov112D
Summary of the method: as §1

Tov-21-G = tested on: Tov-21-G
Summary of the method: as §1
Potency is read from the fitted curve at half-maximal effect.

CC(C)CCCCC(=O)N[C@@H](CO)C(=O)N[C@@H](CC(C)C)C(=O)[C@@]1(CO)CO1
Potency (SKOV3): inactive | Potency (Tov112D): inactive

C=C1C(=O)O[C@@H]2[C@H]1CC[C@H](C)C(CCC(=O)O)C2(C)O (some centres undefined)
Potency (SKOV3): inactive | Potency (Tov112D): inactive

Cc1nc(-c2cn3c(n2)-c2ccc(-c4cnn(C(C)(C)C(N)=O)c4)cc2OCC3)n(C(C)C)n1
Potency (SKOV3): 0.631 µM (active) | Potency (Tov-21-G): 11.2 µM (active) | Potency (Tov112D): inactive

CC(C)(O)c1ccn2c(-c3ccc(F)c(-c4ccc(F)cc4C#N)c3)cnc2c1F
Potency (SKOV3): inactive | Potency (Tov-21-G): inactive | Potency (Tov112D): inactive

O=C(Nc1ccccc1)N1CCN(c2nc(-c3ccccc3)ns2)CC1
Potency (Tov-21-G): inactive | Potency (Tov112D): inactive

C=C1C(=O)O[C@H]2C3=C(C)CCC[C@]3(C)C(=O)C[C@@H]12
Potency (Tov-21-G): 20 µM (active)

COc1ccc2nc3n[nH]c(C)c3c(NCCOCCO)c2c1
Potency (Tov-21-G): inactive | Potency (Tov112D): inactive

CC(C)c1cc2c(N3CCN(C4=NCC(C)(C)S4)CC3)ncnc2s1
Potency (Tov-21-G): inactive | Potency (Tov112D): inactive

Cc1nc2ccc(-n3ncc(C(=O)c4cc5ccccc5[nH]4)c3N)cc2[nH]1
Potency (Tov-21-G): 28.2 µM (active)

C=CC(=O)N1CCC(Oc2cc3c(Nc4ccc(Cl)c(Cl)c4F)ncnc3cc2OC)CC1
Potency (Tov-21-G): 25.1 µM (active)

C=C1C(=O)O[C@H]2/C=C(/C)[C@@H](OC(C)=O)C/C=C(\C)C[C@@H](OC(=O)/C(=C/C)COC(=O)/C(=C/C)CO)[C@@H]12
Potency (Tov-21-G): 8.91 µM (active)

Cc1cc(C(=O)Nc2cc(Nc3ccc4c(/C=C/c5ccccn5)n[nH]c4c3)ccc2F)n(C)n1
Potency (Tov-21-G): inactive | Potency (Tov112D): inactive

CC[C@@H](C)[C@@H]1OC2(C=C[C@H]1C)C[C@@H]1C[C@H](C/C=C(\C)[C@H](O[C@H]3C[C@H](OC)[C@H](O[C@H]4C[C@H](OC)[C@H](NC(C)=O)[C@H](C)O4)[C@H](C)O3)[C@H](C)/C=C/C=C3\CO[C@H]4[C@H](O)C(C)=C[C@@H](C(=O)O1)[C@@]34O)O2 (some centres undefined)
Potency (Tov-21-G): inactive | Potency (Tov112D): inactive
